Source: PubChem (several laboratories)
Most compounds without a hit are left out; they make up all but 3% or so of the library.
PAFAH2 FP inh = inhibitors of human PAFAH2 | Q99487 | recombinant PAFAH2, FP-rhodamine activity probe, fluorescence polarization | inhibition, % at 3.39 µM | actives 0.99% (n = 340,000) | AID 492956;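 active = inhibition above the mean over all tested compounds plus 3 SD, cut at about 30% in these data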;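 note: inhibitors block probe labeling of enzyme so polarization drops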
PAFAH1B3 inh = PAFAH1B3 (human) inhibition | Q15102 | recombinant PAFAH1B3, FP-rhodamine probe, fluorescence polarization | inhibition, % at 3.39 µM | actives 0.28% (n = 340,000) | AID 492972;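 active = inhibition above the screen-wide average of all tested compounds plus 3 SD, cut at about 25% in these data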
DAGLB inh = blocks human DAGLB lipase activity. HEK293T DAGLB membrane lysate, EnzChek fluorogenic substrate. inhibition, % at 5.17 µM. actives 0.059% (n = 340,000); in the data active = inhibition above about 34%
ATG4B inhibitor = blocks human ATG4B protease cleavage of LC3 substrate. Q9Y4P1. ATG4B cleavage of LC3-PLA2, NBD-HPC fluorescence, 1 h. inhibition, % at 8.33 µM. actives 0.51% (n = 340,000); in the data active = inhibition above about 40%
pPAFAH FP inh = inhibitors of human plasma PAF acetylhydrolase (pPAFAH). Q13093. recombinant pPAFAH, FP-rhodamine probe fluorescence polarization. inhibition, % at 3.39 µM. actives 1.5% (n = 330,000);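 active = inhibition above the mean inhibition across the screen plus 3 SD, cut at about 25% in these data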;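 note: inhibitors block binding of the rhodamine activity-based probe so polarization drops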
PAFAH1B2 FP inh = inhibitors of human PAFAH1B2 | recombinant PAFAH1B2, FP-rhodamine activity probe, fluorescence polarization | inhibition, % at 3.39 µM | actives 1.2% (n = 340,000);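 active = inhibition above the mean of all tested compounds plus 3 SD, cut at about 24% in these data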
Target sequence (P68402 whole entry, looked up): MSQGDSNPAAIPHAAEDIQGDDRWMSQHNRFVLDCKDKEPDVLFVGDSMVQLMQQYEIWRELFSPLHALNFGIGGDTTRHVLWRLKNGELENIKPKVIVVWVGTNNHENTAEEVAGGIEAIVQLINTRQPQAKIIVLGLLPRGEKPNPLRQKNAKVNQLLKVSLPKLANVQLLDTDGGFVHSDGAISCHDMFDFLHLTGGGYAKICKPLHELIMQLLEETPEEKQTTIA
ATG4B confirm = confirmation of human ATG4B inhibitors; actives 92% (n = 320); inhibition, % at 8.33 µM; AID 504757; ATG4B protease fluorescent substrate cleavage assay; shares compounds with ATG4B inhibitor; in the data active = inhibition above about 39%
PLA2 ctr = inhibits human PLA2, flagging false ATG4B inhibitors; purified PLA2, NBD-C6-HPC fluorescence, 45 min; actives 66% (n = 1,600); inhibition, % at 8.33 µM; AID 588402; shares compounds with ATG4B inhibitor; in the data active = inhibition above about 50%
Target sequence (P04054 whole entry, looked up): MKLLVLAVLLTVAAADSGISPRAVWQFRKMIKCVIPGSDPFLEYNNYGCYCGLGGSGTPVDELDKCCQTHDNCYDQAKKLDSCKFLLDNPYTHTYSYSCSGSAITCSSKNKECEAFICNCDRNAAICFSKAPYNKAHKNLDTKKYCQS
Numbers stand for hits; 0 = inactive; - = not tested or not shown.

SMILES	PAFAH2 FP inh	PAFAH1B3 inh	DAGLB inh	ATG4B inhibitor	pPAFAH FP inh	PAFAH1B2 FP inh	PLA2 ctr	others
COc1cnc(SCc2c(Cl)cccc2Cl)nc1Cl	0	0	0	50	0	0	0	ATG4B confirm=59
O=c1/c(=C\c2cc([N+](=O)[O-])cc([N+](=O)[O-])c2O)sc2nc3ccccc3n12	0	0	0	59	26	0	69
CCCCCCN(C(=O)CCCCCN1C(=O)NC(c2ccc(-c3ccccc3)cc2)C(C(=O)OCc2ccccc2)=C1C)C(C(=O)NCCCC)c1ccc(OCC(=O)OC)cc1 (stereo not drawn)	-	-	-	-	0	-	-
CCOc1ccccc1N1CCN(C(=O)c2cccs2)CC1	0	0	0	0	0	0	-
O=C(Nc1ccc2nsnc2c1)N1CCCCC1	0	0	0	0	0	0	-
CCCC(=O)NC(=S)Nc1cccc(Cl)c1N1CCCCC1	0	0	0	41.1	0	0	0	ATG4B confirm=56.0
COc1cccc([C@@H]2CC=C(C(=O)O)[C@H](c3ccccc3)N2S(=O)(=O)c2ccc(C)cc2)c1	0	0	0	0	0	0	-
Cc1nn(-c2ccccc2)c(N)c1N=Nc1cccc(S(=O)(=O)N2CCOCC2)c1	0	0	0	43.9	0	0	0
Cc1ccc(NC2CCCN(C(=O)c3ccnc(Cl)c3)C2)cc1C (stereo not drawn)	0	0	0	0	0	0	-
CCCCC(=O)Nc1nc(C)c(-c2csc(Nc3ccccc3OC)n2)s1	0	0	0	0	0	0	-
Cc1cccc(NC(=S)NNC(=O)c2csc3c2CCCC3)c1	0	0	0	43	26	0	0	ATG4B confirm=71
Nc1cccc(-c2cn(-c3cc4cc(C#CC5(O)CCCCC5)ccc4oc3=O)nn2)c1	0	0	0	0	0	0	-
CC(C)N(Cc1ccccc1)C(=O)C1CCN(c2ncnc3c2nc2n3CCCCC2)CC1	0	0	0	72	0	0	76
C=CCn1c(SCC(=O)Nc2cc(Cl)ccc2C(=O)O)nc2sc(C)c(C)c2c1=O	0	0	0	60.9	0	0	52.9
COc1cccc(C(=O)NCCS(=O)(=O)NCc2ccccn2)c1	0	0	0	0	0	0	-
COc1ccc(CCNC(=O)COC(=O)C23CC4CC(CC(Br)(C4)C2)C3)cc1	0	0	0	0	0	0	-
CCN(CC)S(=O)(=O)c1cccc(-c2csc(C)n2)c1	0	0	0	0	0	0	-
CCCCN1CC(COCc2ccccc2)Oc2cccc(Oc3cc(C)c(C)c(C)c3)c2S1(=O)=O (stereo not drawn)	0	0	0	0	-	0	-
CC(=O)Nc1ccc(S(=O)(=O)Nc2nnc(CC(C)(C)C)s2)cc1	0	0	0	0	0	0	-
CNS(=O)(=O)c1cc(-c2nnc(Nc3ccc(CC(N)=O)cc3)c3ccccc23)ccc1C	0	0	0	91	0	0	91
COc1ccc([C@H]2CC(=O)C=C(c3ccccc3-c3ccccc3)C2)cc1	0	0	0	42	0	0	58
O=C(Nc1cc(C(=O)Nc2ccccc2C(=O)O)cc(C(=O)Nc2ccccc2C(=O)O)c1)c1ccccc1	0	0	0	68	0	0	84
O=C(CNC(=O)C12CC3CC(CC(C3)C1)C2)NCc1ccccc1	0	0	0	0	0	0	-
CCCn1c(=S)[nH]c2cc(C(=O)N3CCc4ccccc43)ccc2c1=O	0	0	0	65	0	0	0
CC(NC(=S)NCc1ccc(F)cc1)C12CC3CC(CC(C3)C1)C2 (stereo not drawn)	0	0	0	0	0	0	-
CCCn1c(NC(=O)c2cccc(S(=O)(=O)N3CCCC3)c2)nc2ccccc21	0	0	0	0	0	0	57
O=C1C(=NO)C(c2ccccc2)Oc2ccccc21 (stereo not drawn)	0	0	0	0	-	0	-
O=C(NC(=S)NCCC1=CCCCC1)c1ccc(Br)o1	0	0	0	40	0	0	0	ATG4B confirm=62
